Screening data: PubChem, National Center for Advancing Translational Sciences (NCATS)
A549 tox-1 = A549 cytotoxicity, counter-screen for Nrf2 inhibitors; Potency, µM (titrated, usually from 46 µM), for the others: at the highest dose activity change, negative = cytotoxicity, most hits filed as inhibitors; actives 0.16% (n = 390,000); A549 ARE-Fluc cells, CellTiter-Fluor viability, 18-24 h; also: % is scaled to controls: 0 for no effect and ±100 for the full control effect
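A549 ARE_Fluc cells in 5% FBS OPTI-MEM were exposed to compounds in concentration-response for 18-24 h at 37 deg C. Viability was read by CellTiter-Fluor fluorescence (Ex 405/Em 525) after 30 min, before the luciferase read.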
TrxR1 substrate = substrates of rat thioredoxin reductase 1; O89049; purified TrxR1 substrate turnover, NADPH consumption readout; Potency, µM (doses to about 114 µM), for the others: at the highest dose activity change, negative = substrate turnover; actives 0.01% (n = 390,000); AID 588456; also: % is scaled to controls: 0 for no effect and ±100 for the full control effect; nearly all actives have a fitted effect of over 50% in size
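Rat TrxR1, dispensed at 90 nM, was prereduced with 400 uM NADPH (final) for 5 min at ~22 deg C, then incubated with compound 15 min before 400 uM selenite. A first-read NADPH fluorescence drop versus no-compound background flagged substrates.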
Nrf2 block = inhibitors of Nrf2 signaling. Potency, µM (top dose mostly 46 µM), for inactives: at the top dose activity change, negative = inhibition, usual class: inhibitors. A549 ARE-Fluc reporter, luciferase luminescence, 18-24 h. actives 2.1% (n = 360,000); also: % is scaled to controls: 0 for no effect and ±100 for the full control effect; nearly all actives have a fitted effect of over 60% in size
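Reporter: ARE-Fluc in A549. Exposure: 18-24 h, 37 °C, 5% CO2, 5% FBS OPTI-MEM. Readouts: fluorescent cytotoxicity (CellTiter-Fluor), then luminescent Nrf2 signal after BugLite.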
mIDH1 inhibitor = inhibitors of human mutant IDH1 R132H; O75874; IDH1-R132H enzyme, NADPH consumption, diaphorase/resazurin fluorescence; Potency, µM (doses to about 76.6 µM), for inactives: top-dose activity change, negative = inhibition, hits mostly inhibitors; actives 0.093% (n = 390,000); AID 602179; also: % is scaled to controls: 0 for no effect and ±100 for the full control effect; nearly all actives have a fitted effect of over 65% in size
Target sequence (O75874 whole entry R132H, stated change not applied): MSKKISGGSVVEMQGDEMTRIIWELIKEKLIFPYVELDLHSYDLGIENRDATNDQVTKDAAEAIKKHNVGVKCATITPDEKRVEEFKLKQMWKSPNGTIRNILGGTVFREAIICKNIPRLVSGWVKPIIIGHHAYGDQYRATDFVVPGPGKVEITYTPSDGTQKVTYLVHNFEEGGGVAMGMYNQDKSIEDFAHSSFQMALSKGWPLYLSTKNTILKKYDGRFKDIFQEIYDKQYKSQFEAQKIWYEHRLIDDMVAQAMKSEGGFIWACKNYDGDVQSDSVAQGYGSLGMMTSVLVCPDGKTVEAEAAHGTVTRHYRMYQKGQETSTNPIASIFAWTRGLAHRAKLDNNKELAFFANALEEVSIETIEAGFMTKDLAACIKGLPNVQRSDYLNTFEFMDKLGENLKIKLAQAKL
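IDH1-R132H (0.5 ug/mL dispensed) in pH 7.5 Tris buffer was preincubated 30 min with compound, then given a substrate mix of 0.016 mM NADPH and 2 mM alpha-KG for 80 min at room temperature; remaining NADPH was read by diaphorase/resazurin fluorescence.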
TrxR1 inh = rat TrxR1 inhibition | recombinant rTrxR1, NADPH fluorescence consumption, selenite substrate | Potency, µM (top dose mostly 114 µM), inactives show at the top dose activity change, negative = inhibition, usual class: inhibitors | actives 1% (n = 390,000) | AID 588453; also: % is scaled to controls: 0 for no effect and ±100 for the full control effect; nearly all actives have a fitted effect of over 65% in size
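Rat TrxR1 (90 nM in the dispensed reagent) was pre-reduced with 400 uM NADPH for 5 min at room temperature, then incubated with compound for 15 min. After 400 uM selenite was added, NADPH fluorescence (Ex 340/Em 450 nm) was followed for 8 min.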
Mito fusion act = blocks mitochondrial division or promotes mitochondrial fusion; S. cerevisiae fusion-defective mutant growth rescue, CellTiterGlo 48 h; Potency, µM (top dose mostly 46.1 µM), without a hit: at the highest dose growth rescue (activation), most hits filed as activators; actives 0.23% (n = 320,000); also: % of control where 0% means no effect; nearly all actives have a fitted effect of over 45% in size
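Read-out: ATP-based luminescence (CellTiterGlo, 10 min ambient) reporting growth of fusion-defective ts yeast after 48 hours at 37C on glycerol/ethanol YPEG medium in the presence of compound.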
FLuc enzyme inh = firefly luciferase inhibition, Nrf2 hit validation; Potency, µM (doses to about 57.5 µM), without a hit: at the top dose activity change, negative = inhibition, actives largely listed as inhibitors; purified firefly luciferase, luminescence inhibition; actives 4% (n = 1,400); shares compounds with Nrf2 block; also: % is scaled to controls: 0 for no effect and ±100 for the full control effect; nearly all actives have a fitted effect of over 65% in size
A549 tox-2 = toxic to A549 ARE-Fluc cells in Nrf2 counterscreen; A549 ARE-Fluc cells, cytotoxicity counterscreen; actives 2% (n = 1,400); Potency, µM (series often up to 46.1 µM), inactives show top-dose activity change, negative = cytotoxicity, hits mostly inhibitors; shares compounds with Nrf2 block;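 also: cells exposed to compounds for 18 to 24 hours; % is scaled to controls: 0 for no effect and ±100 for the full control effect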
ARE-Fluc inh = confirmation of Nrf2 inhibitors in A549 ARE reporter cells | shares compounds with Nrf2 block | A549 ARE-firefly luciferase reporter, luminescence | Potency, µM (series often up to 46.1 µM), without a hit: at the top dose activity change, negative = inhibition, most hits filed as inhibitors | actives 74% (n = 1,400) | AID 720524; also: % is scaled to controls: 0 for no effect and ±100 for the full control effect; nearly all actives have a fitted effect of over 65% in size
* marks the source's active call; other numbers are inactive results; ? = inconclusive; nt = no result shown; [ ] = remark or other dose. Hits are enriched below; roughly 3.1% of the tested compounds scored in any of these assays. Calls follow the shape of the dose curve; as a rule, active = well fitted curve in the direction sought with a large enough effect; inconclusive = small, poorly fitted or top-dose-only effect, or another doubt; inactive = no such curve, though single readings can be large; an effect the other way counts as inactive or inconclusive. Potency is read from the fitted curve at half-maximal effect.

SMILES | A549 tox-1 | TrxR1 substrate | Nrf2 block | mIDH1 inhibitor | TrxR1 inh | Mito fusion act | FLuc enzyme inh | A549 tox-2 | ARE-Fluc inh
COc1ccc(OC)c(Nc2sc(C(=O)c3ccccc3)c(N)c2S(=O)(=O)c2ccccc2)c1 | -4% | 7% | -11% | -6% | 30% | nt | nt | nt | nt
CCOC(=O)c1ccc(N(C(=O)c2ccccc2)c2ccccc2)cc1 | nt | -5% | nt | nt | -3% | nt | nt | nt | nt
CN(CCOc1ccc(Cl)cc1)C(=O)c1cccc(S(=O)(=O)N2CCN(c3ccc(F)cc3)CC2)c1 | -19% | 5%[57.1 µM] | 4.1µM* | 0% | 16%[57.1 µM] | nt | -1% | -15% | 4.1µM*
CCOc1ccc(-n2c(-c3ccccc3)c[n+]3c2CCC3)cc1 | -6% | 4%[57.1 µM] | 2.3µM* | -6% | 6% | -2% | 1% | -10% | 16µM*
Cc1ccc2c(c1)C(c1ccccc1)N(C(=O)c1ccc(OC(C)C)cc1)CC(=O)N2 (stereo unspecified) | 1% | 5% | 5%[9.27 µM] | -11% | 26% | nt | nt | nt | nt
Cc1ccccc1NC(=O)c1cccc2nc3ccccc3nc12 | -27% | 2% | 5.2µM* | 1% | -2% | 6% | -11% | ? | 10µM*
N=c1c2c(n(Cc3ccccc3)c3c1CCC3)CCC2 | ? | -5% | 1.5µM* | -1% | -7% | -10% | -1% | -4% | ?
CC12C=CC(=O)C=C1CCC1C2C(O)CC2(C)C1CCC2(O)C(=O)CO (stereo unspecified) | -1% | 5% | 0.058µM* | -5% | 3% | nt | 4% | -3% | 0.1µM*
CCCCC(=O)O[C@]1(C(=O)CO)CC[C@H]2[C@@H]3CCC4=CC(=O)CC[C@]4(C)[C@H]3[C@@H](O)C[C@@]21C | -8% | 2% | 0.016µM* | -3% | 5% | 4% | -1% | -14% | 0.013µM*
Cc1ccc(CNC(=O)c2cnc3c(-c4ccc(F)cc4)c(C)nn3c2C)o1 | -4% | 2%[57.1 µM] | 5% | -13% | 2%[57.1 µM] | nt | nt | nt | nt
O=C1[C@@H]2CSC(c3ccc(F)cc3)N2C(=O)N1c1ccc(Cl)cc1 (stereo partly specified) | -2% | 0% | -16% | 7% | 3% | nt | nt | nt | nt
CCN(CCCNC(=O)c1nn(-c2ccc(C)cc2)c(=O)c2c1c1ccccc1n2C)c1cccc(C)c1 | -11% | 2% | -16% | nt | 12% | nt | nt | nt | nt
N#Cc1nc(N2CCCCC2)nc(N2CCCCC2)n1 | -4% | 5% | 2.1µM* | nt | 12% | nt | -13% | -23% | 5.2µM*
OCCNc1ncnc2c1c(-c1ccccc1)c(-c1ccccc1)n2Cc1ccco1 | 0% | 41% | -19% | -28% | ? | 6% | nt | nt | nt
CC(=O)c1cccc(NS(=O)(=O)c2ccc(C(=O)Nc3ccccc3)cc2)c1 | -4% | -1% | 7.3µM* | -21% | 19% | 0% | -10% | -11% | 4.1µM*
CC(=O)c1ccc(N2CCN(S(=O)(=O)c3ccc4c(c3)CC(C)N4C(=O)C3CC3)CC2)cc1 (stereo unspecified) | -17% | 4% | 5.8µM* | -6% | 29% | -3% | 0% | -15% | 3.7µM*
CCn1cc(/C=C/c2cc[n+](C)cc2)c2ccccc21 | -21% | -10% | 1.8µM* | 1% | -8% | 8% | 0% | ? | 1.8µM*
C[n+]1ccc(/C=C/c2ccccc2O)c2ccccc21 | -17% | -5% | -27% | 10% | -39% | 27% | nt | nt | nt
S=C(Nc1ccccc1)Nc1ccccn1 | nt | nt | nt | -1% | nt | nt | nt | nt | nt
Cc1ccc2c(c1)N(S(=O)(=O)c1cc(-c3onc(C)c3C)ccc1C)CCO2 | 1% | -2% | 8.2µM* | -2% | 23% | 4% | 1% | 2% | ?
O=c1[nH]/c(=C/c2ccc3c(c2)OCO3)c(=O)[nH]/c1=C/c1ccc2c(c1)OCO2 | nt | 4% | nt | nt | 20% | nt | nt | nt | nt
CCc1ccc2[nH]c(=O)c(CN(CCN(C)C)C(=O)Nc3ccccc3OC)cc2c1 | 3% | 5% | -5% | -3% | 8% | 0% | nt | nt | nt
CN1/C(=C/c2cc[n+](C)c3ccccc23)C=Cc2ccccc21 | 21µM* | -6%[57.1 µM] | 1.2µM* | 20% | -6%[57.1 µM] | -7% | ? | ? | 6.5µM*
OCCCn1c(-c2ccccc2)csc1=Nc1ccccc1 | 5% | -18%[57.1 µM] | -17% | 5% | 16%[57.1 µM] | -4% | nt | nt | nt
CC1CCCN(S(=O)(=O)c2ccc(C(=O)Nc3nnc(C4CC4)o3)cc2)C1 (stereo unspecified) | ? | -4% | 5.8µM* | -7% | 2% | -6% | -1% | ? | 9.2µM*
O=C(Nc1ncc(Cc2ccc(C(F)(F)F)cc2)s1)c1ccc(-c2cccc([N+](=O)[O-])c2)o1 | -5% | -9% | 5.8µM* | 1% | -3% | -4% | 2% | -1% | 6.5µM*
CCc1ccccc1NC(=O)C1CC(c2ccc(F)cc2)=NO1 (stereo unspecified) | 3% | 1% | ? | 0% | 1% | -3% | nt | nt | nt
COc1ccc(C)cc1S(=O)(=O)N1CCN(c2cccc(Cl)c2)CC1 | 1% | 2% | -21% | 30% | 31% | nt | nt | nt | nt
Cc1cc2cc(CN(Cc3ccco3)S(=O)(=O)c3c(C)ccc4nsnc34)c(=O)[nH]c2cc1C | -21% | 2%[57.1 µM] | 2.3µM* | -5% | ? | 1% | ? | -30% | 3.3µM*
